Test results from article PMC12136788.
Positions count from the first letter of the chain named. The full ranking holds about 5,800 sequences; the median of “enrichment r” is about 0.54, and the highest 2% start at about 16. The sample as a whole holds a higher share of the highest values than the screen did.

B1: chr2:112659350:112659462:+|CDS|ENSG00000144136|unk|FALSE|unique (ssRNA)
RNA: GGGAGUUCUACAGUCCGACGAUCCUUGCCAAGGUGGGAGAUUGCAUGGGAGACUCCGGUGACAAACCCUUAAGGCGCAAUAAUAGCUAUACUUCCUAUACCAUGGCAAUAUGUGGCAUGCCUCUGGAUUCAUUCCGUGCCAAACAACAGAGGAUUGAGCAUCA
B2: chr12:49763637:49763739:+|3pUTR|ENSG00000139644|msi1_unk|total|mutant (ssRNA)
RNA: GGGAGUUCUACAGUCCGACGAUCAUGUGUAUCAAGGUACAGCAUCGCCGGGUUCCCCUAAACUUGCCCUGUUUUUGUUUUUUCCGUUUGUUAUCCCCUUACUGAGCGGCCUCUACCCGGUGGCUGUGAUUAAAUGUCCCAAGCCAACAGAGGAUUGAGCAUCA
B3: chr20:17613772:17613873:-|3pUTR|ENSG00000125844|unk|total|mutant (ssRNA)
RNA: GGGAGUUCUACAGUCCGACGAUCAGCCCCGUGGGUGUGUGGGAGGCCGGGCGCUCUGGGGUCUGUCUGUCAGUGCAAUCGUUCCGUGUUUUUUCAGUGGGGCGGGGCGGGAAGCGGGUGGGACCGGGCAGCCAGUUCUCAAAGCAACAGAGGAUUGAGCAUCA
B4: chr4:48851844:48851957:+|CDS|ENSG00000109180|unk|FALSE|unique (ssRNA)
RNA: GGGAGUUCUACAGUCCGACGAUCAUAUGACUCAAGUGUGAGUGGUCAAUCAUCUUUUGUGACAUCCCCAGCAGCAGACAACAUAGAAAUGCUUCCUCAUUAUGAGCCAAUUCCAUUCAGUUCUUCUAUGAAUGAAUCUGCUCCCAACAGAGGAUUGAGCAUCA
B5: ENSG00000107863:be:win_2201|CDS|ENSG00000107863|bound_else_gene|NA|bound_elsewhere_windowed (ssRNA)
RNA: GGGAGUUCUACAGUCCGACGAUCCUGUCAUCCUAAGGGAAAAACCUCCAUCUGGACGCCAGACACCGCAGCCUUUAAGGCAUCAGUCUUACAUCUUGGCAGUAAAUGACCAGGAGACCGGGUCAGACACUACCUGCUGGCUGCCAACAGAGGAUUGAGCAUCA
B6: chr18:55226207:55226308:-|3pUTR|ENSG00000196628|unk|FALSE|unique (ssRNA)
RNA: GGGAGUUCUACAGUCCGACGAUCAUUUUUACAGCCACACAAUUCUUGGCAUGUAUUAAGAAAAAAAAAAAUCCCUGUUCAAGUAGUUUUUCCACCUAUCAGCACUGAGUAAAUGCCAUAAAUCCAUUGAAAUGGUCUAAAUGUCAACAGAGGAUUGAGCAUCA
B7: chr16:21655520:21655610:+|3pUTR|ENSG00000197006|msi1_unk|total|mutant (ssRNA)
RNA: GGGAGUUCUACAGUCCGACGAUCUCUGUGUUCACAAUUACGUGAAGGGAGGACCCUUGGGGACCGCCAUUCUAAAUAUCAUGCCGGAAUUUAAAAAGCCAAAAUACUAAUUAUUUCUUUGCCGUGUGUAAAGGAAUGUUUUUACAACAGAGGAUUGAGCAUCA
B8: ENSG00000151612:stop:overlap|stop_codon|ENSG00000151612|stop_codon|NA|stop_codon (ssRNA)
RNA: GGGAGUUCUACAGUCCGACGAUCCAGGCCUGUUGGAGAAGGAAGCCAGCAGUGAGGGGGAUUGCAAAGUAGAGAGAGGUUGGUAGAACUGUGGACUGUGAAGAGAUCGAGAAUAGCACAGUUAACUAGGCAUUUGCCUUCGGCCAACAGAGGAUUGAGCAUCA
B9: ENSG00000136451:be:win_551|CDS|ENSG00000136451|bound_else_gene|NA|bound_elsewhere_windowed (ssRNA)
RNA: GGGAGUUCUACAGUCCGACGAUCGAGAUGUGUACCAUCUCAAUCGACACAAGCUCUCCCAUUCAGAUGAGAAACCCUUUGAGUGUCCUAUUUGUAAUCAGCGCUUCAAGAGGAAGGACCGGAUGACUUACCAUGUGAGGUCUCCAACAGAGGAUUGAGCAUCA
B10: chr6:134965076:134965177:-|3pUTR|ENSG00000112339|unk|total|mutant (ssRNA)
RNA: GGGAGUUCUACAGUCCGACGAUCAAAGGAACAAUGUGCAAUUGAUAUGUUUUCCGAUGAGAGAGAAAAAUUAAAGCUAAAAUCCGCUGCAAAGAAGUAUUAAUAAUCACCUCUGCAAAAAUUCUAAGUUGCCAACUGGCAAAGCAACAGAGGAUUGAGCAUCA
B11: chr19:811491:811550:+|3pUTR|ENSG00000011304|msi1_unk|FALSE|overlapping (ssRNA)
RNA: GGGAGUUCUACAGUCCGACGAUCUAGCAAUAUUUCCAGUUGACCAAAUAUUCUAAUCUUUUUUCAUUUAUAUGCAAAAGAAAUAGUUUUAAGUAACUUUUUAUAGCAAGAUGAUACAAUGGUAUGAGUGUAAUCUAAACUUCCCAACAGAGGAUUGAGCAUCA
B12: ENSG00000070961:be:win_4601|3pUTR|ENSG00000070961|bound_else_gene|NA|bound_elsewhere_windowed (ssRNA)
RNA: GGGAGUUCUACAGUCCGACGAUCUCAGACUAUCAAACUACAAGAGAACCUUAGUCUUUUUUGUUUUUGUCUAAACAUGUUAGUUUAGUGAUGUCUUGGUGAACUGUGAGUGAACUGUAUUGAUUUUUCUAAUCUUUAGAGACCCAACAGAGGAUUGAGCAUCA
B13: chr7:111727939:111728040:-|3pUTR|ENSG00000128512|unk|FALSE|unique (ssRNA)
RNA: GGGAGUUCUACAGUCCGACGAUCAAGUGGUAAAUAGUGAUAAAGACUCCUUUUGUACCUUUUUAUGUUCACUUUUUUUUAUAUAGUUUAAUCUUAAAACCAAUACGAUAUUGUCAAACGAUACAAUGUGUGACAAUGUUGUAUCAACAGAGGAUUGAGCAUCA
B14: chr7:111727939:111728040:-|3pUTR|ENSG00000128512|unk|total|mutant (ssRNA)
RNA: B13 RNA with U34C, A35C, U83C, A84C
B15: ENSG00000070961:be:win_4651|3pUTR|ENSG00000070961|bound_else_gene|NA|bound_elsewhere_windowed (ssRNA)
RNA: GGGAGUUCUACAGUCCGACGAUCACAUGUUAGUUUAGUGAUGUCUUGGUGAACUGUGAGUGAACUGUAUUGAUUUUUCUAAUCUUUAGAGACCUUCACACAGCAUGAGGGCUGUUGGCAUUUUGAAAAAGGUUAAUAAGUAGACAACAGAGGAUUGAGCAUCA
B16: ENSG00000070961:be:win_4701|3pUTR|ENSG00000070961|bound_else_gene|NA|bound_elsewhere_windowed (ssRNA)
RNA: GGGAGUUCUACAGUCCGACGAUCUUUUCUAAUCUUUAGAGACCUUCACACAGCAUGAGGGCUGUUGGCAUUUUGAAAAAGGUUAAUAAGUAGAAGCAUACAUGUUUUCCUUUUGUUUUUGAAACUUGUUUGUAAACAUAAAUACAACAGAGGAUUGAGCAUCA

target: MSI1 full-length (mouse, UniProt Q61474 1-362); assay: nsRBNS (natural sequence RNA bind-n-seq); RBNS binding buffer (assumed for nsRBNS): 25 mM Tris pH 7.5, 150 mM KCl, 3 mM MgCl2, 0.01% Triton X-100, 500 ug/ml BSA, 20 U/ml SUPERase-In, 4 C; UNK is unkempt and MSI1 is Musashi-1; names of the RNAs are library labels; protein concentration not given here; high values mean tight binding
Sequence (Q61474 whole entry): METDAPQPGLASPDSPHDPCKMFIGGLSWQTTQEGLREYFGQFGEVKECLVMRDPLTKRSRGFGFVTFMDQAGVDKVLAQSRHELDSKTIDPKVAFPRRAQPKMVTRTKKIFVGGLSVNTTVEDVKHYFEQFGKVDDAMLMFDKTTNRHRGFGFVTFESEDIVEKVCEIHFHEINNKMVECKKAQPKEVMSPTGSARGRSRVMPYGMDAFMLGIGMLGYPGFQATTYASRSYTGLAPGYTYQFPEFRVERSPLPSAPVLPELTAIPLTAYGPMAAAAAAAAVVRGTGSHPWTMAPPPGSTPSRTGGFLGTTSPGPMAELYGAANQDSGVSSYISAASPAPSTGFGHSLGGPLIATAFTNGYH

Q: With B1 as the binder, how does the binding signal read?
A: 0.737 enrichment R

Q: Which binding signal does the source give for B2 here?
A: 0.481 enrichment R

Q: B3 was tested. Which binding signal did it give?
A: 0.811 enrichment R

Q: For B4, which binding signal is on record?
A: 0.341 enrichment R

Q: For B5, which binding signal is on record?
A: 0.283 enrichment R

Q: With B6 as the binder, how does the binding signal read?
A: 0.374 enrichment R

Q: Which binding signal does the source give for B7 here?
A: 0.282 enrichment R

Q: With B8 as the binder, how does the binding signal read?
A: 3.25 enrichment R

Q: For B9, which binding signal is on record?
A: 0.307 enrichment R

Q: With B10 as the binder, how does the binding signal read?
A: 0.346 enrichment R

Q: For B11, which binding signal is on record?
A: 0.9 enrichment R

Q: B12 was tested. Which binding signal did it give?
A: 3.69 enrichment R

Q: With B13 as the binder, how does the binding signal read?
A: 37.8 enrichment R

Q: For B14, which binding signal is on record?
A: 3.05 enrichment R

Q: With B15 as the binder, how does the binding signal read?
A: 28.3 enrichment R

Q: B16 was tested. Which binding signal did it give?
A: 0.664 enrichment R
